Screening data as filed in PubChem.
AMA1-RON2 inh = disrupts binding of P. falciparum AMA1 to RON2. AlphaScreen AMA1-biotinylated RON2 peptide binding. Potency, µM (series often up to 58.2 µM), inactives show top-dose activity change, negative = inhibition, usual class: inhibitors. hit rate 0.2% among 360,000;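 also: 0% = vehicle wells and -100% = peptide control; nearly all actives have a fitted effect of over 45% in size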
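AMA1 (3D7) with his tag at 25 nM final met compounds first, then biotinylated RON2 peptide at 25 nM; detection used donor plus acceptor beads, 10 µg/mL apiece, read by AlphaScreen after 30 min at room temperature.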
Sm TGR inh = inhibitors of Schistosoma mansoni thioredoxin glutathione reductase | purified TGR, DTNB reduction, TNB absorbance 405 nm | hit rate 3% among 360,000 | Potency, µM (doses to about 114 µM), for inactives: top-dose activity change, negative = inhibition, most hits filed as inhibitors | Q962Y6; also: % is scaled to controls: 0 for no effect and ±100 for the full control effect; nearly all actives have a fitted effect of over 60% in size
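Kinetic colorimetric format: TGR-catalysed, NADPH-driven DTNB reduction monitored via TNB absorbance. Enzyme dispensed at 20 nM; compound exposure 15 min at room temperature before reaction start.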
Pf growth 96h = P. falciparum growth inhibition at 96 hour, primary screen for plastid delayed-death inhibitors. P. falciparum luciferase reporter growth, 96 h. AID 504834. hit rate 6.9% among 320,000. Potency, µM (top dose mostly 28.7 µM), inactives show at the top dose activity change, negative = inhibition, actives largely listed as inhibitors; also: % is scaled to controls: 0 for no effect and ±100 for the full control effect
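P. falciparum expressing integrated firefly luciferase grown in erythrocytes (2% hematocrit, 0.05% parasitemia final) with compounds for 96 hours at 37 C, 5% CO2. Growth inhibition read as loss of luminescence after adding luciferase detection reagent.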
NS1 inh = inhibitors of influenza NS1 protein function; Potency, µM (titrated, usually from 46.1 µM), for inactives: top-dose activity, positive = more growth; hit rate 0.4% among 270,000; calls by dose curve; also: actives are rising curves; nearly all actives have a fitted effect of over 50% in size
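Growth recovery, yeast-based: influenza A NS1 expressed in S. cerevisiae causes slow growth, and suppressors are detected by OD600. The parent strain without NS1 is used as positive control.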
Pf growth 48h = P. falciparum growth inhibition at 48 hours (one generation). P. falciparum luciferase growth in erythrocytes, 48 h. Potency, µM (titrated, usually from 28.7 µM), inactives show at the highest dose activity change, negative = inhibition, hits mostly inhibitors. hit rate 5.9% among 310,000; also: % is scaled to controls: 0 for no effect and ±100 for the full control effect
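Luciferase-expressing P. falciparum in infected erythrocytes (2% hematocrit, 0.1% parasitemia final) in RPMI 1640/0.5% Albumax were exposed to compound for 48 hours at 37 C, 5% CO2; growth read as luminescence.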
Starred values were filed as active, the others as inactive; ? = inconclusive; . = no result shown; [ ] = dose if it differs, or a comment. Sampled rows, rich in hits. Any-hit rate of the full collection: about 11%. Unless noted, calls follow the shape of the dose curve; as a rule, active = well fitted curve in the direction sought with a large enough effect; inconclusive = small, poorly fitted or top-dose-only effect, or another doubt; inactive = no such curve, though single readings can be large; an effect the other way counts as inactive or inconclusive. Potency is read from the fitted curve at half-maximal effect.

SMILES | AMA1-RON2 inh | Sm TGR inh | Pf growth 96h | NS1 inh | Pf growth 48h
CCOC(=O)CCSc1nc2c(c(C(F)(F)F)c1C#N)CCC2 | 51% | 17% | -27% | -14% | 9.3µM*
CCOC(=O)c1[nH]c2ccc(F)cc2c1NC(=O)C(C)N1CCc2cc(OC)c(OC)cc2C1 (centres undefined) | -2% | -27% | ? | -87% | 15µM*
CCOC(=O)c1c(-c2ccc3ccccc3c2)csc1NC(=O)CCCC(=O)O | 4% | -11% | -4% | . | -10%
Cc1ccc(S(=O)(=O)Nc2c(C)nn(C)c2C)cc1 | -1% | 50% | 9% | 2% | .
O=C(Nc1cccc(S(=O)(=O)N2CCCCC2)c1)C1CCCN1S(=O)(=O)c1ccccc1F (centres undefined) | -4% | -4% | ? | . | 10µM*
O=C(OCC1COc2ccccc2O1)c1c(F)cccc1F (centres undefined) | 16% | 3% | ? | -14% | 4.1µM*
CCCn1c(N)c(N(CCOC)C(=O)c2cccc(C(F)(F)F)c2)c(=O)[nH]c1=O | 5% | 6% | 20% | 7% | 19%
O=C(CSc1cn[nH]n1)Nc1ccc(Cl)cc1Cl | 50% | -4% | 26% | 1% | 8%
CN(C)CCCN(C(=O)c1ccc2c(c1)CCCC2)c1nc2ccc(Cl)cc2s1 | ? | 0% | 1.9µM* | -13% | 8.3µM*
CCN1CCN(c2cc(C)c3cc(NC(=O)c4cncc(Br)c4)ccc3n2)CC1 | -20% | 4% | 1.9µM* | -9% | 0.1µM*
O=S(=O)(c1cnc[nH]1)N1CCc2ccccc21 | 16% | -7% | 8.3µM* | 7% | -12%
CCOC(=O)c1ccccc1Nc1cn(C(C)=O)c2ccccc12 | -18% | 47% | ? | 6% | .
COc1cc(/C=C/C(=O)O)cc(S(=O)(=O)N2CCN(S(=O)(=O)c3ccc(Cl)cc3)CC2)c1OC | 8% | 0% | ? | 13% | -28%
COCCC1CCCCN1C(=O)c1cccc(OC2CCN(C3CCCC3)CC2)c1 (centres undefined) | 4% | ? | ? | -1% | 2%
COc1ccccc1N(C)S(=O)(=O)c1ccc(C(=O)Nc2ncc(C)s2)cc1 | 55% | 2% | ? | . | ?
COC(=O)[C@]12CCCCC=C1N(Cc1cccc3ccccc13)C(=O)[C@H](CC(=O)N1CCN(C(=O)c3ccco3)CC1)C2 | -24% | . | . | . | .
COc1ccc(-n2c(SCC(=O)NCc3ccco3)nc3sc4c(c3c2=O)CCN(C)C4)cc1 | -13% | -18% | ? | 22% | ?
CCn1ccnc1CN(C)Cc1cn(-c2cccc(C)c2)nc1-c1cccc(F)c1 | 24% | -8% | ? | -44% | ?
CCOC(=O)c1c(C)[nH]c(C(=O)Cn2c(=O)c3c(ncn3CC)n(Cc3ccccc3)c2=O)c1C | -10% | -13% | 10µM* | 20% | 8.3µM*
C/C(=N\NC(=O)c1cc(C)nc2ccccc12)c1ccco1 | 6% | -26% | -42%[5.75 µM] | 1% | ?
COc1ccc(N2CCN(C(=O)c3cn(C)c(=O)c4c3c3ccccc3n4C)CC2)cc1 | -28% | -6% | ? | -7% | ?
O=[N+]([O-])c1ccc(NS(=O)(=O)c2cccc3cccnc23)cc1 | 42% | 1% | 12µM* | 9% | 1%
CCCCN(CCCC)CC(O)COc1ccc(Br)cc1 (centres undefined) | 2% | 33% | 3.3µM* | -7% | 3.7µM*
ON(Cc1c(F)cccc1Cl)Cc1c(F)cccc1Cl | 3% | 0% | 17% | -4% | 2%
CCCCCCCn1c(NC(=O)CC)nc2ccccc21 | 83% | 34% | 0.93µM* | -93% | 1.9µM*
CN(C(=O)c1cc2c(s1)-c1ccccc1S(=O)(=O)C2)c1ccccc1 | 4% | 1% | ? | -11% | 9.3µM*
CC1=Nc2nc(N3CCCCCC3)c(C#N)c3c4c(nc(c23)N1)N(c1ccc2ccccc2c1)C(=O)C4 | 0% | . | . | . | .
COC(=O)c1cccc(Nc2c(-c3ccc(O)c(OC)c3)nc3nc[nH]n23)c1 | . | 40µM* | . | . | .
CC1CCn2c(nc3cc(C(=O)NCc4ccc(F)cc4)ccc32)C1 (centres undefined) | . | -2% | . | . | .
COC(=O)c1ccc(-n2c(CCC(=O)O)ccc2-c2ccc(C)cc2)cc1 | -3% | 28µM* | ? | -3% | 10%
